# Source: PubChem BioAssay AID493168 (National Center for Advancing Translational Sciences (NCATS), 2011)
# Results filed as inconclusive are left out. Where a call stands in place of a potency, no number is given. The source made the active and inactive calls. Calls follow the shape of the dose curve; as a rule, active = well fitted inhibition curve with a large enough effect; inconclusive = small, poorly fitted or top-dose-only effect, or effect the other way; inactive = flat fitted curve, though single readings scatter.
# Biological target: Ubiquitin carboxyl-terminal hydrolase 2 (Homo sapiens) (UniProt O75604)
# Assay: Confirmation Assay for Inhibitors of Ubiquitin-specific Protease USP2a Using CHOP2 as the Reporter; also: nearly all actives have a fitted effect of over 55% in size
# Details: USP2 core, Ub-CHOP2 coupled reporter fluorescence; series mostly up to 38.3 µM
# In short: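 USP2 core (10 nM final) was preincubated with compound for 30 min at RT in Tris-HCl pH 8.0, CaCl2, beta-mercaptoethanol, CHAPS. Ub-CHOP2 and reporter substrate (25 nM final each) were added, and fluorescence (Ex 485/Em 531 nm) was read after 60 min.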
# Potency is read from the fitted curve at half-maximal effect.
# Chain of Ubiquitin carboxyl-terminal hydrolase 2 (Homo sapiens) (O75604 whole entry, looked up): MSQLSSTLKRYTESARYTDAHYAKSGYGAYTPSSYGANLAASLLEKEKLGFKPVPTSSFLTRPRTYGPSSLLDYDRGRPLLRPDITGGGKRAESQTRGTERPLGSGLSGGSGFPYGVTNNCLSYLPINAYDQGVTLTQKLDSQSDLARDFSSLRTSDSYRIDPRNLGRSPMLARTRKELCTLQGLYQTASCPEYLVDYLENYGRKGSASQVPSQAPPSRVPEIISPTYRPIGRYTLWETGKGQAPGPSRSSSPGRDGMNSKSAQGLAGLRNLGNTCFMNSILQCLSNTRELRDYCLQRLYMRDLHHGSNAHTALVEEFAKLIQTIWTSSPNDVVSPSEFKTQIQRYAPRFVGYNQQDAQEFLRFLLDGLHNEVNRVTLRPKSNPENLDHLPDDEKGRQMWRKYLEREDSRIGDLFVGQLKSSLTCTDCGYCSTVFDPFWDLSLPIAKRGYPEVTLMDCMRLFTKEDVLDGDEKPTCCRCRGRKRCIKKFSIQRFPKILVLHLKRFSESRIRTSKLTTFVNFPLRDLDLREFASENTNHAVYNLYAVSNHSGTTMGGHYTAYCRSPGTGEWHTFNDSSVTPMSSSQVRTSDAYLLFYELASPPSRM
row,SMILES,Potency
1,Cc1cc(SCC(=O)NC2CCCCC2)nc2ccccc12,inactive
2,Cc1ccc(SCC(=O)Nc2ccc(C(=O)Nc3ccc(O)cc3)cc2)cc1,inactive
3,O=C(C1CCCN(S(=O)(=O)c2cccc3cccnc23)C1)N1CCN(c2ccccc2F)CC1 (stereo not given),inactive
4,CNC(=O)NC(=O)CSc1ccc(NC(C)=O)cc1,inactive
5,COCCn1c(SCC(=O)Nc2cc(C)on2)nnc1-c1ccccc1,inactive
6,O=C(Nc1ccc(Nc2ccncc2)cc1)c1ccc(Nc2ccnc3ccc([N+](=O)[O-])cc23)cc1[N+](=O)[O-],inactive
7,CC(C)Cn1c(SCC(N)=O)nnc1-c1cccc(S(=O)(=O)N2CCOCC2)c1,inactive
8,COc1cc(C2C(C#N)=C(N)Oc3c2ccc2ccccc32)ccc1OCC(=O)Nc1cccc(C)c1 (stereo not given),inactive
9,C[C@H](CO)N1C[C@H](C)[C@@H](CN(C)S(=O)(=O)c2cn(C)cn2)Oc2ccc(NC(=O)Cn3cnnn3)cc2C1=O,inactive
10,Cn1c(=O)[nH]c(=O)c2c1nc(NCc1ccccc1)n2CCCc1ccccc1,inactive
11,Cc1ccc(C(=O)N/C(=C/c2ccco2)C(=O)Nc2cccc(C(=O)O)c2)cc1,inactive
12,CC1=C(C(=O)OC(C)C)C(C)C(C(=O)OC(C)C)=C(C)N1,inactive
13,CCCOc1ccc(/C=C2\SC(=S)N(CC3CCCO3)C2=O)cc1 (stereo not given),inactive
14,CCC(CO)Oc1cc(NCc2cccc(C)c2)c2ncn(C(C)C)c2c1 (stereo not given),inactive
15,COc1cc(/C=C(/C(=O)c2cccs2)c2nc3ccccc3[nH]2)ccc1O,inactive
16,N#C/C(=C\c1ccc(O)c(O)c1)C(=O)Nc1cccc2ncccc12,18.5 µM (active)
17,Cc1ccc(N(CC(=O)Nc2ccc(S(=O)(=O)N3CCOCC3)cc2)S(C)(=O)=O)cc1C,inactive
18,COc1ccc(C(=O)Nc2ccc(N3CCCC3)cc2)cc1OC,inactive
19,Cc1ccc(C)n1-c1cc(S(=O)(=O)N2CCOCC2)ccc1N1CCCC1,inactive
20,Fc1ccc(-c2nnn(Cc3nc4ccccc4s3)n2)cc1,inactive

row,SMILES,Potency
1,NC(=O)c1ncc(C(F)(F)F)cc1Oc1cccc(F)c1,inactive
2,O=C(O)/C=C/c1ccc(S(=O)(=O)Nc2ccccc2C(=O)Nc2ccc(F)cc2)cc1,inactive
3,Cc1ccc(NS(=O)(=O)c2cccc(C(=O)OCC(=O)NCc3ccco3)c2)cc1,inactive
4,CCOc1ccc(NC(=O)c2cccc(-n3cnnn3)c2)cc1,inactive
5,Cc1c(C(=O)Nc2ccc3c4c(cccc24)CC3)cccc1[N+](=O)[O-],inactive
6,CCOC(=O)c1[nH]c2ccc(OC)cc2c1NC(=O)CCN1CCCC(C)C1 (stereo not given),inactive
7,CC(C)(C)C1CCc2nc(NC(=O)Cc3cn4ccsc4n3)sc2C1 (stereo not given),inactive
8,CN(CC(=O)Nc1cccc2ccccc12)C(=O)c1ccc(NC(=O)CC#N)cc1,inactive
9,O=C(c1cccc(F)c1)N1CCN(S(=O)(=O)c2ccccc2)CC1,inactive
10,CN(C)c1ccc(/C=C(/NC(=O)c2ccccc2)C(=O)N/N=C/c2ccc([N+](=O)[O-])c(O)c2)cc1,inactive
11,Nc1ccc(C2=Nc3cccc4cccc(c34)N2)cc1,inactive
12,Cc1ccc(NC(=O)CCC(=O)OC(C)C(=O)c2ccccc2)cc1 (stereo not given),inactive
13,O=c1cc2oc3cc(O)c(O)cc3c(-c3ccccc3[N+](=O)[O-])c-2cc1O,18.5 µM (active)
14,COc1ccc(S(=O)(=O)NCCSCc2ccco2)cc1OC,inactive
15,O=C(CSc1nc2ccccc2c(=O)n1CC1CCCO1)NCc1ccccc1 (stereo not given),inactive
16,COc1ccc(-n2c(=S)[nH]c3cc(C(=O)NCc4ccc(F)cc4)ccc3c2=O)c(OC)c1,inactive
17,CSc1cccc(NC(=O)c2ccccc2N(C)S(C)(=O)=O)c1,inactive
18,COC(=O)c1[nH]c(=O)c2ccccc2c1OCc1ccccc1,inactive
19,Cc1cccn2c(=O)c3cc(C(=O)NCCN4CCOCC4)c(=N)n(CCN4CCOCC4)c3nc12,inactive
20,Cc1ccc(C(C(=O)NC2CCCC2)N2CCc3ccccc32)cc1 (stereo not given),inactive
